Hit rate of the full screen: of about 77,000 compounds, about 4,600 (6%) were called active. Roughly 1% stayed inconclusive and do not appear here.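 How the source made its calls: active means mean inhibition above about 93%, with at least 55% of replicates each passing it (limit read from the data, passing the limit was not always enough); inconclusive means only one of those two conditions holds; inactive means neither condition holds.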 The entries come from a sample that favours actives as a whole.
Test: T. cruzi intracellular proliferation inhibitors, primary screen, cell-based, beta-gal Tulahuen parasites, NIH3T3 host, luminescence (AID 624255)
Settings: T. cruzi beta-gal in NIH3T3, GalScreen luminescence, 90 h; at 8.34 µM; stronger effect = higher value

| SMILES | inhibition |
| --- | --- |
| C[C@@H]1CCCCO[C@H](CN(C)C(=O)CCCN(C)C)[C@H](C)CN([C@H](C)CO)C(=O)c2cc(NC(=O)CCC(F)(F)F)ccc2O1 | 16.6% (inactive) |
| CC(=O)N1[C@H](C(=O)N(C)C)[C@@H](CO)[C@@H]2Cn3c(ccc(-c4ccccc4)c3=O)[C@@H]21 | 16.7% (inactive) |
| C[C@@H]1CN([C@H](C)CO)C(=O)c2cc(-c3cccc(C#N)c3)cnc2O[C@H]1CN(C)C(=O)C1CCC1 | -99.6% (inactive) |
| C[C@@H]1CN([C@@H](C)CO)C(=O)c2cc(NC(=O)Nc3cccc4ccccc34)ccc2O[C@H]1CN(C)Cc1ccc(Cl)c(Cl)c1 | 97.7% (active) |
| COc1ccc(NC(=O)N(C)C[C@@H]2Oc3c(NC(=O)NC4CCCCC4)cccc3C(=O)N([C@H](C)CO)C[C@H]2C)cc1 | 2.44% (inactive) |
| CC(C)CC#Cc1ccc2c(c1)O[C@@H](CN(C)C(=O)c1ccccc1F)[C@H](C)CN([C@H](C)CO)S2(=O)=O | 54% (inactive) |
| CN(C)CC#Cc1ccc([C@H]2[C@H](CO)N3CCCCN(CC4CC4)C[C@@H]23)cc1 | -75.2% (inactive) |
| CS(=O)(=O)Nc1ccc2c(c1)[C@H]1C[C@H](CC(=O)NCc3ccc(Oc4ccccc4)cc3)O[C@H](CO)[C@H]1O2 | 3.92% (inactive) |
| C[C@@H]1CN([C@H](C)CO)C(=O)Cc2cc(NC(=O)Cc3cn(C)c4ccccc34)ccc2O[C@@H]1CN(C)Cc1ccc(C(F)(F)F)cc1 | 89.6% (inactive) |
| C[C@H](O)C#Cc1ccc2c(c1)O[C@@H](CN(C)Cc1cncnc1)[C@H](C)CN([C@H](C)CO)S2(=O)=O | -5.8% (inactive) |
| CCCN1C[C@H](C)[C@H](OC)CN(C)C(=O)c2cc(NC(=O)C3CCOCC3)ccc2OC[C@@H]1C | -22.2% (inactive) |
| COc1ccccc1C#Cc1cnc2c(c1)C(=O)N([C@@H](C)CO)C[C@@H](C)[C@@H](CN(C)C(=O)CN(C)C)O2 | -91.1% (inactive) |
| C[C@H]1CN([C@@H](C)CO)C(=O)c2cc(NS(=O)(=O)c3cn(C)cn3)ccc2O[C@H]1CN(C)CC1CCCCC1 | 3.71% (inactive) |
| CCCC#Cc1ccc2c(c1)O[C@H](CN(C)C(=O)CC)[C@@H](C)CN([C@H](C)CO)S2(=O)=O | 94.9% (active) |
| CCCN(C)C[C@H]1Oc2cc(C#CCC(C)C)ccc2S(=O)(=O)N([C@H](C)CO)C[C@H]1C | 75.8% (inactive) |
| Cn1cnc(S(=O)(=O)N2C[C@H](O)COC[C@@H]3O[C@H](CC(=O)NC4CCCC4)CC[C@H]32)c1 | 5.65% (inactive) |
| N#C[C@H]1[C@@H](c2ccc(C3=CCCCC3)cc2)[C@@H](CO)N1C(=O)NC1CCCCC1 | 101% (active) |
| COc1cccc(C(=O)Nc2ccc3c(c2)C(=O)N(C)C[C@@H](OC)[C@@H](C)CN(C)[C@@H](C)CO3)c1 | -27.6% (inactive) |
| O=C(Nc1cccc(Cl)c1)N1C[C@@H]2[C@H](c3ccccc31)[C@H](CO)N2C(=O)C1CC1 | 45% (inactive) |
| CC(C)NC(=O)Nc1ccc2c(c1)C(=O)N([C@@H](C)CO)C[C@@H](C)[C@@H](CN(C)S(=O)(=O)c1ccc(F)cc1)OCCCC[C@H](C)O2 | -55.2% (inactive) |
| N#C[C@@H]1[C@@H](c2ccc(-c3ccccc3)cc2)[C@@H](CO)N1C(=O)Cc1ccccc1 | 31% (inactive) |

| SMILES | inhibition |
| --- | --- |
| OC[C@@H]1[C@H](c2ccc(C3=CCCC3)cc2)[C@H]2CN(Cc3ccncc3)CCCCN12 | 75.8% (inactive) |
| CN(C)C(=O)c1ccc(-c2ccc([C@@H]3[C@@H](CO)N4CCCCN(CC5CC5)C[C@H]34)cc2)cc1 | 11.3% (inactive) |
| COc1ccc(CN(C)C[C@H]2Oc3ccc(NS(=O)(=O)c4ccc(C)cc4)cc3C(=O)N([C@@H](C)CO)C[C@H]2C)cc1 | 37.9% (inactive) |
| CO[C@H]1CN(C)C(=O)c2ccc(NS(C)(=O)=O)cc2OC[C@H](C)N(C(=O)C2CCC2)C[C@H]1C | 11% (inactive) |
| CN1C(=O)c2cc(NC(=O)Nc3ccccc3F)ccc2OC[C@H]2O[C@H](CC(=O)NCc3ccc(-c4ccccc4)cc3)CC[C@H]21 | 101% (active) |
| CO[C@@H]1CN(C)C(=O)c2ccc(NC(=O)c3ccc(F)cc3)cc2OC[C@H](C)N(C(=O)c2ccc(F)cc2)C[C@@H]1C | 33.4% (inactive) |
| O=C(C[C@@H]1CC[C@@H]2[C@H](COC[C@H](O)CN2C(=O)Cc2ccccc2)O1)NC1CCC1 | 27.2% (inactive) |
| OC[C@@H]1[C@H](c2ccc(C#CC3CC3)cc2)[C@@H]2CN(CCC(F)(F)F)CCCCN12 | 99.5% (active) |
| O=C(C[C@H]1CC[C@@H]2[C@H](COC[C@@H](O)CN2C(=O)Nc2ccc(C(F)(F)F)cc2)O1)NCCc1ccncc1 | 57% (inactive) |
| CN1C(=O)c2cc(NC(=O)c3cnccn3)ccc2OC[C@@H]2O[C@@H](CC(=O)N[C@H]3CCN(Cc4ccccc4)C3)CC[C@H]21 | 109% (active) |
| COCC(=O)N(C)C[C@H]1Oc2ncc(-c3cccc(OC)c3)cc2C(=O)N([C@H](C)CO)C[C@H]1C | -6.11% (inactive) |
| CN(C)C(=O)c1ccc(-c2ccc([C@@H]3[C@@H](CO)N4CCCCN(Cc5cncnc5)C[C@@H]34)cc2)cc1 | 55.5% (inactive) |
| CN(C)C(=O)c1ccc(-c2ccc([C@H]3[C@@H](CO)N4CCCCN(CC5CC5)C[C@H]34)cc2)cc1 | 108% (active) |
| CC(C)C#Cc1ccc2c(c1)O[C@H](CN(C)Cc1ccccn1)[C@H](C)CN([C@H](C)CO)S2(=O)=O | 57.8% (inactive) |
| CC(C)C#Cc1cnc2c(c1)C(=O)N([C@@H](C)CO)C[C@@H](C)[C@H](CN(C)C(=O)CCN1CCCCC1)O2 | 15% (inactive) |
| C[C@@H]1CN([C@@H](C)CO)C(=O)c2cc(C#CC3CCCCC3)cnc2O[C@H]1CN(C)S(=O)(=O)c1ccccc1 | 104% (active) |
| C[C@@H](O)C#Cc1ccc([C@H]2[C@H]3CN(C(=O)c4ccc5c(c4)OCO5)CCCCN3[C@H]2CO)cc1 | 26% (inactive) |
| C[C@@H](O)C#Cc1ccc([C@H]2[C@@H](CO)N3CCCCN(S(=O)(=O)c4ccccc4)C[C@@H]23)cc1 | 59.2% (inactive) |
| CN1C(=O)c2cc(NC(=O)c3ccno3)ccc2OC[C@H]2O[C@@H](CC(=O)NCC(F)(F)F)CC[C@@H]21 | -16.1% (inactive) |
| CC(C)CC#Cc1cnc2c(c1)C(=O)N([C@H](C)CO)C[C@H](C)[C@@H](CN(C)C(=O)Cc1cccnc1)O2 | 3.64% (inactive) |
| C[C@@H]1CN([C@H](C)CO)C(=O)c2cc(NC(=O)Nc3ccc4c(c3)OCO4)ccc2O[C@@H](C)CCCCO[C@@H]1CN(C)Cc1ccc2c(c1)OCO2 | 81.6% (inactive) |

| SMILES | inhibition |
| --- | --- |
| CCCC#Cc1ccc([C@H]2[C@@H](CO)N(C(=O)C3CC3)[C@H]2C#N)cc1 | 74.3% (inactive) |
| Cc1ccc(S(=O)(=O)N2C[C@H](O)COC[C@@H]3O[C@@H](CC(=O)NCC4CCCCC4)CC[C@H]32)cc1 | 5.15% (inactive) |
| COc1ccc(S(=O)(=O)N(C)C[C@H]2Oc3c(NC(=O)Nc4cccc5ccccc45)cccc3C(=O)N([C@@H](C)CO)C[C@H]2C)cc1 | 128% (active) |
| C[C@@H]1CN([C@@H](C)CO)C(=O)Cc2cc(NC(=O)Cc3ccccc3)ccc2O[C@@H]1CN(C)Cc1ccc(Oc2ccccc2)cc1 | 12.2% (inactive) |
| O=C(C[C@@H]1CC[C@@H](NC(=O)Nc2ccc(F)cc2)[C@H](CO)O1)NCCN1CCCC1 | 30.1% (inactive) |
| CC(C)(O)C#Cc1ccc([C@H]2[C@H]3CN(C(=O)c4ccncc4)CCCCN3[C@H]2CO)cc1 | 22% (inactive) |
| C[C@@H]1CN([C@@H](C)CO)C(=O)c2cccc(NC(=O)c3cnccn3)c2O[C@H]1CN(C)Cc1ccc(C(=O)O)cc1 | -4.45% (inactive) |
| COc1ccc(S(=O)(=O)Nc2ccc3c(c2)CC(=O)N([C@H](C)CO)C[C@H](C)[C@H](CN(C)Cc2ccc(C(F)(F)F)cc2)O3)cc1 | 75% (inactive) |
| CO[C@H]1CN(C)C(=O)c2cc(NC(=O)C3CCCCC3)ccc2OC[C@H](C)N(C(=O)c2ccccc2)C[C@H]1C | 7.09% (inactive) |
| O=C(C[C@H]1C=C[C@H](NC(=O)NC2CCCCC2)[C@H](CO)O1)NCc1ccccc1 | -29.6% (inactive) |
| Cc1ccc(S(=O)(=O)Nc2ccc3c(c2)C(=O)N([C@@H](C)CO)C[C@@H](C)[C@H](CN(C)Cc2ccncc2)O3)cc1 | 5.91% (inactive) |
| O=C(C1CCOCC1)N1C[C@H]2[C@@H](c3ccccc31)[C@@H](CO)N2Cc1ccccc1F | -22.5% (inactive) |
| C/C=C/c1cnc2c(c1)C(=O)N([C@@H](C)CO)C[C@@H](C)[C@H](CN(C)Cc1ccccc1)O2 | -55.6% (inactive) |
| CC(C)CC#Cc1ccc2c(c1)O[C@H](CN(C)C(=O)C1CC1)[C@@H](C)CN([C@@H](C)CO)S2(=O)=O | 115% (active) |
| C[C@@H]1CN([C@@H](C)CO)S(=O)(=O)c2ccc(-c3cccc(F)c3)cc2O[C@@H]1CN(C)S(=O)(=O)c1ccccc1 | 117% (active) |
| O=C(C[C@H]1CC[C@H]2[C@@H](COC[C@H](O)CN2S(=O)(=O)c2cccc(Cl)c2)O1)Nc1ccccc1 | 11.3% (inactive) |
| C[C@@H]1CN([C@@H](C)CO)C(=O)CCCn2cc(nn2)CO[C@@H]1CN(C)S(=O)(=O)c1cccc(F)c1 | -8.28% (inactive) |
| C[C@H]1CN([C@@H](C)CO)C(=O)c2cc(C3=CCCC3)cnc2O[C@@H]1CN(C)C(=O)c1ccccc1 | -4.66% (inactive) |
| CC(C)NC(=O)Nc1ccc2c(c1)C(=O)N([C@@H](C)CO)C[C@H](C)[C@H](CN(C)S(=O)(=O)c1ccc(Cl)cc1)OCCCC[C@H](C)O2 | 106% (active) |
| C[C@H](O)C#Cc1ccc([C@@H]2[C@H]3CN(S(=O)(=O)c4ccccc4)CCCCN3[C@H]2CO)cc1 | 107% (active) |
| CN(C)C(=O)[C@@H]1[C@@H](CO)[C@@H]2Cn3c(ccc(-c4ccccc4F)c3=O)[C@@H]2N1C(=O)C1CC1 | 30.9% (inactive) |

From PubChem BioAssay AID624255 (Broad Institute, 2012)
